Screening results as filed in PubChem.
RAD52 anneal inh: RAD52 (human) annealing inhibition | recombinant RAD52 DNA annealing, FRET fluorescence | actives 0.46% (n = 360,000) | AID 651710 | P43351 | inhibition, % at 18.7 µM;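 active means every replicate showing at least 50% inhibition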
CASP6 VEID inh: blocks human caspase-6 cleavage activity; inhibition, % at 12.5 µM; actives 0.53% (n = 350,000); purified caspase-6, Z-VEID-R110 cleavage fluorescence; P55212;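 active means mean inhibition across replicates at least about 35%, with every replicate also reaching that limit, limit read from the data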
NSD2 HMT inh: NSD2 (human) methyltransferase inhibition; actives 0.54% (n = 310,000); inhibition, % at 12.5 µM; O96028; NSD2 peptide methylation, AlphaScreen, 120 min; AID 743445; in the data active means inhibition above about 50%
AF4-AF9 inh: inhibitors of human MLL-AF4/AF9 interaction; AlphaScreen, biotin-AF4 peptide binding to FLAG-AF9; inhibition, % at 10 µM; P42568; actives 0.47% (n = 350,000);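 active means every replicate reaching a set inhibition limit, whatever the replicate mean, cut at about 25% in these data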
miR-122 sensor: blocks miR-122 activity in Huh7 sensor cells. Huh7 miR-122 Renilla luciferase sensor, 48 h; neutral wells = 0, positive control = 100. AID 602342. activation (reporter increase), % at 12.5 µM. actives 0.3% (n = 340,000);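 active means mean replicate activation score at least 90 and every replicate individually at or above 90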;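 further: higher luciferase means less miR-122 activity so hits act as miR-122 inhibitors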
Numbers stand for hits; . = inactive; ? = inconclusive; / = not tested or not shown; ! = not active in a repeat; [ ] = dose if it differs, or a comment. In the library only some 1.5% were active in any assay of this set; here they are far more common.

SMILES	RAD52 anneal inh	CASP6 VEID inh	NSD2 HMT inh	AF4-AF9 inh	miR-122 sensor
Cc1noc(C)c1S(=O)(=O)N(C)C[C@H]1OCCCC[C@H](C)Oc2ccc(NC(=O)CCC(F)(F)F)cc2C(=O)N([C@H](C)CO)C[C@@H]1C	/	/	/	/	.
C[C@@H]1CN([C@H](C)CO)C(=O)c2cc(N(C)C)ccc2O[C@H]1CN(C)Cc1ccc(C(=O)Nc2ccccc2N)cc1	.	.	/	.	111.7[16.7 µM]
O=C(COc1ccccc1F)c1ccc(O)cc1O	/	/	.	/	218.3
COCCCNCCCCOc1ccccc1-c1ccccc1	/	/	.	/	.
COc1cccc2c(SCC(=O)N/N=C/c3ccccc3)cc(C)nc12	.	.	.	.	.
Cc1cc(C)nc(N/C(=N\S(=O)(=O)Cc2ccccc2)Nc2ccccc2Br)n1	/	/	.	/	179.9
C[C@@H]1CN([C@@H](C)CO)C(=O)c2cccc(NC(=O)Nc3ccc(F)cc3)c2O[C@@H]1CN(C)Cc1ccccc1	.	.	/	.	.
COc1ccccc1N1CCN(/N=C\c2sccc2C)CC1	.	.	.	30	/
CCCN1C[C@@H](C)[C@H](OC)CN(C)C(=O)c2cc(NC(=O)Nc3cccc(OC)c3)ccc2OC[C@H]1C	/	/	/	/	.
COc1ccc(S(=O)(=O)Nc2ccc3c(c2)C(=O)N([C@@H](C)CO)C[C@H](C)[C@@H](CN(C)C(=O)Nc2ccc(F)cc2)OCCCC[C@@H](C)O3)cc1	.	.	/	.	.
CN(C)c1ccc(-n2cccc2/C=C/[N+](=O)[O-])cc1	.	.	/	25	.
COc1ccc2c3c(n(C)c2c1)[C@@H](CO)N(C(=O)Nc1ccc(F)cc1)CC31CN(C(=O)c2ccccc2F)C1	.	.	/	.	/
COc1ccc(NC(=O)Nc2ccc3c(c2)C(=O)N([C@H](C)CO)C[C@H](C)[C@H](CN(C)C(=O)NC2CCCCC2)OCCCC[C@H](C)O3)cc1	.	.	/	.	.
C[C@H]1CCCCO[C@@H](CN(C)Cc2ccc3c(c2)OCO3)[C@@H](C)CN([C@@H](C)CO)C(=O)c2cc(NS(=O)(=O)c3ccc(Cl)cc3)ccc2O1	55.0!	.	/	.	.
Cc1cc(C)c(S(=O)(=O)Nc2ccc3c4c(cccc24)CC3)c(C)c1	/	/	.	/	111.1
Cc1cccc(S(=O)(=O)N2CCCCN3[C@@H](CO)[C@H](c4ccc(-c5ccccc5)cc4)[C@@H]3C2)c1	68.3	.	/	.	.
C[C@@H]1CCCCO[C@@H](CN(C)C(=O)C2CCCCC2)[C@H](C)CN([C@H](C)CO)C(=O)c2cc(NC(=O)NC3CCCCC3)ccc2O1	.	.	/	.	.
Cc1ccc(-c2ccc([C@@H]3[C@H]4CN(S(=O)(=O)c5cccc(C)c5)CCCCN4[C@H]3CO)cc2)cc1	.	.	/	.	.
COc1ccc(Nc2c([N+](=O)[O-])ccc3c2=NC2(CCCCC2)N=3)cc1	.	.	.	34	.
CO[C@H]1CN(C)C(=O)c2cc(NC(=O)Nc3ccc(Cl)c(Cl)c3)ccc2OC[C@@H](C)NC[C@H]1C	52	/	/	/	.
C[C@H](CO)N1C[C@H](C)[C@H](CN(C)Cc2ccc(C(=O)Nc3ccccc3N)cc2)Oc2ccc(NC(=O)Nc3ccc(F)cc3)cc2CC1=O	.	.	/	.	267.3[16.7 µM]
Cc1cc2c(cc1C)N1C(=N)/C(=C\c3coc4ccccc4c3=O)C(=O)N=C1S2	/	/	.	/	/
O=S(=O)(O)c1cc(Cl)cc(N=Nc2ccc(O)cc2O)c1O	.	77	113	.	/
COc1ccc(-c2ccc(C3[C@H]4CNC[C@@H]3N4C(=O)Nc3ccc(F)cc3)cc2)cc1 (some centres not stated)	.	.	/	.	/
CCOC(=O)N1CCN(S(=O)(=O)c2ccc(C(=O)N(CCCN(C)C)c3nc4c(C)c(C)ccc4s3)cc2)CC1	.	.	.	26	.
SMILES	RAD52 anneal inh	CASP6 VEID inh	NSD2 HMT inh	AF4-AF9 inh	miR-122 sensor
C[C@@H]1CN([C@H](C)CO)C(=O)c2c(c3ccccc3n2C)-c2ccccc2CO[C@@H]1CN(C)C(=O)[C@H](Cc1ccccc1)N(C)C	51.1	.	/	.	/
Cc1cc(C)nc(Nc2ccccc2Br)n1	/	/	.	/	.
COc1ccc(S(=O)(=O)NCCSC(C)(C)C)c(Cl)c1Cl	/	/	.	/	253
COc1ccc(C#Cc2cccc(-c3nc(C(=O)N[C@@H]4CCN(Cc5ccccc5)C4)cc4c3[C@H](CCO)N(S(=O)C(C)(C)C)C4)c2)cc1OC (some centres not stated)	.	.	/	.	/
O=C(C[C@H]1C[C@H]2c3cc(NC(=O)C4CCOCC4)ccc3O[C@H]2[C@H](CO)O1)NCc1ccc2c(c1)OCO2	.	.	/	.	.
Nc1ccc(C(=O)O)cc1S(=O)(=O)O	.	.	.	.	.
CCCNC(=O)N1CC2(CN(C(=O)c3ccncc3)C2)c2c([nH]c3cc(OC)ccc23)[C@H]1CO	/	/	/	.	/
C[C@H](CO)N1C[C@H](C)[C@@H](CN(C)Cc2ccccc2)OCCCC[C@H](C)Oc2ccc(NC(=O)Nc3ccc4c(c3)OCO4)cc2C1=O	.	.	/	.	.
CCCCNC(=O)c1ccc2nc(-c3ccco3)c(-c3ccco3)nc2c1	.	71.6	/	.	.
N=C1/C(=C\c2coc3ccc(O)cc3c2=O)C(=O)N=C2SC=CN12	.	42.0	.	?	/
COc1ccc2c3c(n(C)c2c1)[C@H](CO)NCC31CCN(Cc2cc(F)ccc2F)CC1	.	.	/	25.5	/
CN(CCc1ccccc1)C(=O)c1ccc(NC(=O)Cc2ccc(NC(=O)C3CCN(C(=O)C4CC4)CC3)cc2)cc1	.	.	/	?	/
Cc1ncc(CN2CCCC(C(=O)Nc3ccc(-c4ccco4)cc3)C2)cn1 (configuration not stated)	.	.	.	40.0	.
CN(C)CCCNc1nc2cc(-c3ccc(C(=O)N4CCN(C)CC4)cc3)sc2c(=O)n1C	75	.	/	.	.
CC1CCCCN1CCCNC(=O)C1CCN(c2nnc(-n3cccc3)s2)CC1 (configuration not stated)	.	.	.	.	.
CCOc1cc(CNc2cccc3[nH]c(C)nc23)ccc1OC	.	.	.	30	/
Cc1ccc(C)c(OCc2nc3ccccc3[nH]2)c1	.	.	.	.	.
FC(F)(F)c1ccc(Cl)c(-n2c(-c3cc(-c4ccco4)[nH]n3)n[nH]c2=S)c1	.	69	.	/	.
Cn1c(=O)n(C)c2cc(NS(=O)(=O)c3ccc4c(c3)CCCC4)ccc21	/	/	.	/	/
CC(C)CN(C(=O)COC(=O)/C=C/c1ccccc1)C1CCS(=O)(=O)C1 (configuration not stated)	.	39	.	.	.
C[C@H]1CN([C@@H](C)CO)C(=O)c2cc(NC(=O)Cn3cnnn3)ccc2O[C@@H]1CN(C)S(=O)(=O)c1ccc(Cl)cc1	.	.	/	.	.
C[C@@H]1CN([C@@H](C)CO)C(=O)c2cc(C#C[C@@H](C)O)cnc2O[C@@H]1CN(C)C(=O)Cc1ccccn1	.	.	/	.	.
COc1ccc(S(=O)(=O)N(C)C[C@H]2Oc3ccc(NC(=O)Nc4ccc(C(F)(F)F)cc4)cc3C(=O)N([C@@H](C)CO)C[C@H]2C)cc1	.	.	/	.	111[16.7 µM]
O=C(CCN1CCOCC1)Nc1ccc(F)cc1	.	.	.	.	.
CCn1c(=O)c2cc(S(=O)(=O)NC3CCCCC3)ccc2n(CC)c1=O	/	/	.	/	98
CC(C)(C)NC(=O)CON=C1c2ccccc2-c2ccccc21	.	.	.	.	.
CN1C(=O)c2cc(NC(=O)C3CCOCC3)ccc2OC[C@H]2O[C@H](CC(=O)O)CC[C@H]21	.	.	/	.	.
COc1ccc(/C=C/C(=O)O)cc1Cl	.	.	.	43	.
CCCSc1nc(C)c2cc(C)cc(C)c2n1	/	/	/	/	.
CCOC(=O)C1=C(C)N=c2s/c(=C3\C(=O)Nc4ccccc43)c(=O)n2C1c1ccc2c(c1)OCO2 (configuration not stated)	/	/	.	/	91.1
